# Compound activity from PubChem BioAssay.
# NALP1 inh = blocks the NALP1 inflammasome reconstituted in yeast | S. cerevisiae NALP1/ASC/caspase-1 growth, X-gal OD620, 72 h | AID 2071 | actives 0.61% (n = 280,000) | inhibition, % at 10 µM; in the data active means inhibition mostly above about 24%, no sharp cut-off; inactive means mostly below about 32%
# EBNA-1 inhibitor = blocks EBNA-1 binding to DNA; EBNA-1 DNA binding, fluorescence polarization; inhibition, % at 14.8 µM; actives 0.34% (n = 300,000); in the data active means inhibition above about 28%
# ZTA counter = blocks Epstein-Barr virus ZTA, an EBNA-1 counter-screen; ZTA-DNA binding, fluorescence polarization; inhibition, % at 11 µM; actives 0.15% (n = 320,000); AID 2234; in the data active means inhibition above about 33%
# PolyA inh = inhibitors of polyadenylation in S. cerevisiae. S. cerevisiae SKY197-pL101 polyadenylation reporter, beta-gal luminescence; efflux-impaired pdr1/pdr3 knockout yeast; score 100 = 6 SD above DMSO. activity score, % at 12 µM. AID 1875. actives 0.02% (n = 300,000);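 active means lowest replicate activity score at least 50, where 100 means six control SD above control mean; inconclusive means lowest score under 50 but half or more replicates reach 50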;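 further: yeast exposed to compound for 9 h at 30 °C; higher score means more reporter readthrough which indicates perturbed polyadenylation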
# NLRP3 yeast inh = inhibitors of NALP3 inflammasome in yeast; Yeast reconstituted NLRP3/ASC/caspase-1, beta-gal luminescence, 24 h; inhibition, % at 10 µM; actives 0.39% (n = 330,000);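 active means inhibition of 50% or more; inactive means inhibition below 50%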;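 further: plate controls were induced DMSO wells for no effect and uninduced yeast grown without galactose for full effect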
# dFosB act-1 = enhances mouse delta FosB homodimer DNA binding | P13346 | purified delta FosB, TAMRA-CDK5 oligo fluorescence polarization; percent of positive-control signal above neutral wells | activation, % at 25 µM | actives 0.99% (n = 340,000);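 active means mean activation above about 17%, with every replicate also reaching it, limit read from the data, passing the limit was not always enough; inconclusive means only one of the two conditions met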
# dFosB act-2 = activators of mouse delta FosB homodimer DNA binding | AID 588690 | 2,400 tested, under 10 active | shares compounds with dFosB act-1 | purified delta FosB, TAMRA-CDK5 oligo fluorescence polarization; normalised: neutral wells 0, positive control 100 | activation, % at 24.9 µM;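 active means highest replicate activation at or above 34% and every replicate reaching that threshold; inconclusive means meets only one of the two criteria; inactive means meets neither criterion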;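 further: higher polarization means more probe DNA bound by delta FosB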
# * hit, by the source's call; ? = inconclusive; . = not tested or not shown. Rows were chosen to be rich in hits. Some 2.2% of all compounds tested hit in one or more screens of this group.
SMILES,NALP1 inh,EBNA-1 inhibitor,ZTA counter,PolyA inh,NLRP3 yeast inh,dFosB act-1,dFosB act-2
COc1cccc(CC(=O)n2nc(N)c3cc4ccc(OC)cc4nc32)c1,10.9,-6.6,-4.9,7.7,10.5,32.2*,4.5
COC(=O)Cn1c(=NC(=O)CSCC(=O)NC2CCCCC2)sc2cc(OC)ccc21,12.5,-2.2,0.0,9.6,7.8,29.4*,-1.4
Cc1cc(NC(=O)CSc2nc(-c3ccccc3)cs2)no1,10.3,-4.7,-0.4,-14.5,34.5,3.7,.
NC(=O)C1CCCN(C(=O)c2cccc(NC(=O)c3cccs3)c2)C1 (configuration not stated),.,.,.,.,6.0,-2.3,.
CC12CCC(C(=O)OC3CCCCC3)(OC1=O)C2(C)C (configuration not stated),6.3,1.7,10.7,-7.4,25.2,-18.5,.
C=CCOc1ccc2c(OC)c3ccoc3nc2c1OC,2.9,-3.3,-7.5,-12.2,24.6,-5.3,.
CCOc1ccc(-n2cc(C(=O)Nc3cccc(OC)c3)c3cc(OC)c(OC)cc3c2=O)cc1,4.3,5.2,-14.5,21.2,-0.9,40.0*,3.7
COc1ccc(-n2nc(C(=O)NCC(=O)Nc3cc(OC)c(OC)c(OC)c3)c3ccccc3c2=O)cc1OC,6.0,6.7,10.7,1.5,-6.8,23.7*,-1.6
Cc1ccnn1-c1ccc(C(=O)N2CCCN(S(=O)(=O)c3ccc(F)cc3)CC2)cc1,.,.,-10.8,.,14.6,-8.9,.
COc1ccc(OC)c(Nc2nc(-c3ccncc3)nc3ccccc23)c1,13.1,.,.,-1.0,0.9,-6.6,.
CCCOC1CCCN(C(=O)c2cc(COc3ccc(F)c(F)c3)on2)C1 (configuration not stated),-13.0,-0.3,2.0,9.3,23.2,0.2,.
CCOC(=O)C1CCN(c2c(NCc3ccc(C(=O)Nc4ccc(C)cc4)cc3)c(=O)c2=O)CC1,20.9,1.9,-8.2,-20.2,12.8,2.0,.
O=C(CSc1n[nH]c(-c2ccc(S(=O)(=O)N3CCCCC3)cc2)n1)Nc1nccs1,10.8,24.8,7.1,27.9,18.6,63.6*,5.1
CC1(C)CC(=O)C2=C(C1)Nc1ccccc1NC2c1ccc(F)cc1 (configuration not stated),14.4,-2.8,-0.2,2.3,-1.3,-3.5,.
COc1cc(NC(=O)COc2ccccc2[N+](=O)[O-])ccc1NC(=O)c1ccco1,9.6,14.2,12.3,-1.1,-0.5,34.5*,2.6
CCn1c(=S)sc2c(=O)n(CC(=O)Nc3ccc(OC)c(Cl)c3)c(C)nc21,8.1,-2.7,6.6,6.2,14.2,28.2*,3.4
COc1cc2[nH]c(=O)c(C(=O)NCCCN3CCCCC3)c(O)c2cc1OC,31.3,10.2,7.0,14.1,-3.4,26.3*,?
Cc1cc(=O)oc2cc(OCC(=O)N3CCN(C(=O)C4COc5ccccc5O4)CC3)c(Cl)cc12 (configuration not stated),11.4,1.1,19.8,-21.2,-10.2,-0.7,.
Cc1ccc(-n2[nH]c(C)c(C=Nc3ccc4[nH]c(=O)[nH]c4c3)c2=O)cc1,23.2,3.4,-8.2,0.1,-1.0,4.7,.
COC(=O)COc1c(/C=C\c2nc(O)c([N+](=O)[O-])c(=O)[nH]2)cccc1OC,17.0,1.7,13.2,18.1,6.4,-4.3,.
Cc1ccc(SCc2cn3cc(Cl)ccc3n2)cc1,.,7.3,23.4,-1.7,46.1,-1.1,.
O=C(N/N=C/c1ccc(-c2ccccc2Cl)o1)c1ccccc1,4.2,-0.8,4.2,13.0,-1.0,32.0*,0.3
Cc1ccc(NC(=O)c2ccc3nc(N4CCOCC4)sc3c2)c(Cl)c1,1.8,1.6,-0.6,17.1,7.6,141.2*,-0.1
O=C(CCNC(=O)c1ccccc1Cl)Nc1cc(C(F)(F)F)ccc1Cl,-8.9,7.1,-1.8,-5.7,14.2,34.0*,5.6
COC(=O)c1cccc2c(C(=O)O)cc(-c3ccccc3)nc12,.,.,.,.,.,-5.9,.
SMILES,NALP1 inh,EBNA-1 inhibitor,ZTA counter,PolyA inh,NLRP3 yeast inh,dFosB act-1,dFosB act-2
COc1ccc(/C=C2\CC/C(=C\c3ccc(OC)c(OC)c3)C2=O)cc1OC,24.2,-2.4,21.0,-35.4,5.4,-8.9,.
CCOc1cc(C(=O)Nc2ccc3c4c(cccc24)C(=O)N3CC)cc(OCC)c1OCC,4.5,-5.7,12.3,-18.5,13.1,24.1*,4.7
O=C(NNC(=O)c1ccc(Cl)s1)c1csc(N2CCOCC2)n1,.,-4.7,-9.2,5.9,-4.8,21.3*,-2.3
CN1CCc2cc3c(c4c2[C@H]1[C@H](O)c1ccccc1-4)OCO3,-6.9,-10.8,-4.9,-1.7,35.6,31.6*,-0.8
Cc1ccc(N(C)C(=O)CN(C)S(=O)(=O)c2ccc3c(c2)n(C)c(=O)c(=O)n3C)cc1,35.5,-22.1,5.3,10.9,2.1,-2.3,.
COc1ccc2oc(=O)c(-c3cn4ccc(C)cc4n3)cc2c1,5.0,6.1,7.7,-15.2,14.6,26.2*,4.5
O=C(Nc1nnc(-c2ccc(F)cc2)o1)C1CCCN1S(=O)(=O)c1cccs1 (configuration not stated),.,2.7,2.6,3.1,2.4,-5.8,.
CCc1ccc(-n2nnnc2SCC(=O)Nc2ccc(NC(C)=O)cc2)cc1,19.6,-8.5,3.8,5.1,13.5,17.8*,8.5
Nc1ccc(S(=O)(=O)c2ccc(NC(=O)c3cccnc3)cc2)cc1,.,.,.,.,.,-3.8,.
O=C1C=C(O)c2[nH]c(=O)ccc2C1=O,.,.,.,.,.,-11.2,.
Cc1ccc2nc(NC(=O)CNS(=O)(=O)c3ccc(Br)s3)sc2c1,12.1,3.7,-19.3,3.3,28.3,19.4*,-4.7
CN(Cc1ccccc1F)C(=O)CN1CCN(S(=O)(=O)c2ccc3c(c2)OCCCO3)CC1,.,.,-5.6,.,14.3,-10.5,.
Cc1cccc(OCC(=O)NCCCNC(=O)c2cnccn2)c1,-2.8,7.8,6.5,16.8,21.6,-1.4,.
O=C(COc1ccccc1)Nc1nc2cc3c(cc2s1)OCO3,15.2,6.7,-8.5,-5.0,1.0,27.7*,0.8
COc1cc(COCC(O)CN2CCN(CCN3C(=O)c4cccc5cccc(c45)C3=O)CC2)cc(OC)c1OC (configuration not stated),-22.3,-1.4,-13.5,-11.9,-4.2,37.1*,0.8
Cc1cccc(Cn2c(=O)n(-c3ccc(CC(=O)NCc4ccco4)cc3)c(=O)c3sccc32)c1,30.5,2.4,-3.8,-20.3,6.3,48.5*,-1.8
